Inconclusive results are not listed. Activity calls are given as the source filed them. Unless noted, the call rests on the fitted dose curve; in most records, active means well fitted curve in the direction sought with a large enough effect; inconclusive means small, poorly fitted or top-dose-only effect, or another doubt; inactive means no such curve, though single readings can be large; an effect the other way counts as inactive or inconclusive.
Assays:
[1] = biological target: Catechol O-methyltransferase (Homo sapiens) (UniProt P21964); assay: Confirmatory Screen for Target Class Profiling of Small Molecule Inhibitors of Methyltransferases (AID 1745852); details: MTase-Glo luminescence, SAH detection, recombinant enzyme; measured here: COMT max response; stronger effect = lower value; on activity change, negative = inhibition: on the % scale 0 is the no-effect control and ±100 the full control effect
[2] = biological target: Guanidinoacetate N-methyltransferase (Homo sapiens) (UniProt Q14353); assay: as above; details: activity change, negative = inhibition: at 57.3 µM (top of the series) unless noted
[3] = biological target: Nicotinamide N-methyltransferase (Homo sapiens) (UniProt P40261); assay: as above; details: MTase-Glo luminescence, SAH detection, recombinant enzyme; measured here: NNMT max response; stronger effect = lower value
[4] = biological target: Phenylethanolamine N-methyltransferase (Homo sapiens) (UniProt P11086); assay: as above; details: MTase-Glo luminescence, SAH detection, recombinant enzyme; measured here: PNMT max response; stronger effect = lower value
[5] = system: NIH3T3; assay: Cytotoxic Profiling of Annotated Libraries Using Quantitative High-Throughput Screening (AID 1296008); details: Five cell lines viability, CellTiter-Glo ATP luminescence, 48-72 h; max response: stronger effect = lower value; further: nearly all actives have a fitted effect of over 60% in size; further: potency means the concentration at half of the fitted maximal effect; on max response: on the % scale 0 is the no-effect control and ±100 the full control effect
Method in brief: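 Compounds were pin-transferred onto cells and incubated 48 or 72 hr at 37 degree Celsius, 95% humidity. CellTiter-Glo was added, plates sat 10 min at room temperature, then ATP-coupled luminescence was imaged as the viability read-out.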

[6] = system: CAOV3; assay: Primary qHTS to identify gynecologic anti-cancer compounds using libraries of approved drugs and bioactive compounds (AID 1345084); details: Gynecologic cancer cell panel viability, ATPlite luminescence, 48 h; series mostly up to 57.5 µM; further: nearly all actives have a fitted effect of over 55% in size; further: potency means the concentration at half of the fitted maximal effect
Method in brief: (§1)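 Cell viability after 48 h drug treatment, ATPlite luminescence readout; five doses.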

[7] = P-glycoprotein substrates identified in KB-8-5-11 adenocarcinoma cell line, qHTS therapeutic library screen (AID 1346987); further: potency means the concentration at half of the fitted maximal effect; nearly all actives have a fitted effect of over 65% in size
Method in brief: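 Compounds are pinned in dose-response onto KB-8-5-11 cells (500 cells/well, colchicine-free medium) and left 72 h at 37 degree C. CellTiter-Glo luminescence then yields AC50 values.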

[8] = qHTS to identify inhibitors of the type 1 interferon - major histocompatibility complex class I in skeletal muscle: primary screen against the NCATS Mechanism Interrogation Plate v5.0 (MIPE) Libary (AID 1347411); further: nearly all actives have a fitted effect of over 65% in size; further: potency means the concentration at half of the fitted maximal effect;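 on activity change, negative = inhibition: plate controls were vehicle for no effect and reference inhibitor for full effect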
Method in brief: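 Luminescence from CRISPR HiBit-tagged endogenous HLA-B in human myoblasts reported MHC class I level after 24 h of IFN-beta (4 ng/ml) plus compound. Compounds ran as 11-point 1:3 series, top 46 uM final.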

[9] = biological target: Cytochrome P450 2C9 (Homo sapiens) (UniProt P11712); assay: Cytochrome P450 family 2 subfamily C member 9 (CYP2C9) small molecule antagonists: luciferase biochemical (cell-free) qHTS assay (AID 1645842; active means well fitted curve in the direction sought with a large enough effect in the repeat runs; an effect the other way counts as inactive or inconclusive; further: nearly all actives have a fitted effect of over 55% in size; further: potency means the concentration at half of the fitted maximal effect; on activity change, negative = inhibition: on the % scale 0 is the no-effect control and ±100 the full control effect)
Method in brief: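 P450-Glo CYP2C9 system: proluciferin substrate with enzyme in mix containing 0.4% BSA, 10 min at room temperature, then NADPH regeneration solution added and incubated 1 h at 37C. Detection reagent stopped reaction; luminescence read after 20 min as RLU.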

[10] = Primary redox qHTS assay for identification of artifact compounds. (AID 1845223);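 further: 0% = DMSO and 100% = reference compound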
Method in brief: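 Redox-cycling detection via DTT (250 uM final) oxidation coupled to Amplex Red (25 uM)/HRP (250 mU/mL) in HBSS. 15 min preincubation plus 30 min after DTT, room temperature. Ex/Em 525/598 nm; 4-parameter Hill fit against DMSO and 10 uM DA3003.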

[11] = system: SKOV3; assay: Primary qHTS to identify gynecologic anti-cancer compounds using libraries of approved drugs and bioactive compounds (AID 1345084); details: Gynecologic cancer cell panel viability, ATPlite luminescence, 48 h; series mostly up to 57.5 µM; further: nearly all actives have a fitted effect of over 55% in size; further: potency means the concentration at half of the fitted maximal effect
Method in brief: as §1

[12] = qHTS assay to identify inhibitors of the type 1 interferon - major histocompatibility complex class I in skeletal muscle: Counter screen cell viability and HiBit confirmation (AID 1347412); details: iHSKM muscle cells + IFN-b, HiBiT or CellTiter-Glo, 24 h; for activity change, negative = inhibition: at 45.9 µM (top of the series); further: potency means the concentration at half of the fitted maximal effect; on activity change, negative = inhibition: on the % scale 0 is the no-effect control and ±100 the full control effect; on all read-outs here: nearly all actives have a fitted effect of over 60% in size
Method in brief: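 After 24 h with human IFN-beta (4 ng/ml) and compound titrations (top 46 uM final, 1:3, 12 points), HLA-B HiBit myoblasts were lysed for either Nano-Glo HiBiT luminescence or CellTiter Glo viability on paired plates.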

[13] = system: PA-1; assay: Primary qHTS to identify gynecologic anti-cancer compounds using libraries of approved drugs and bioactive compounds (AID 1345084); details: Gynecologic cancer cell panel viability, ATPlite luminescence, 48 h; series mostly up to 57.5 µM; further: nearly all actives have a fitted effect of over 55% in size; further: potency means the concentration at half of the fitted maximal effect
Method in brief: as §1

[14] = Primary fluorescence-based thiol-reactive (MSTI) qHTS assay for identification of artifact compounds. (AID 1845221); further: nearly all actives have a fitted effect of over 65% in size; further: potency means the concentration at half of the fitted maximal effect
Method in brief: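 Probe: MSTI 4 uM, PBS pH 7.4, 2% DMSO. Incubation 1 h, RT, light-protected. Readout fluorescence 525/598 nm.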

[15] = biological target: Cytochrome P450 2D6 (Homo sapiens) (UniProt P10635); assay: Cytochrome P450 family 2 subfamily D member 6 (CYP2D6) small molecule antagonists: luciferase biochemical (cell-free) qHTS assay (AID 1645840; active means well fitted curve in the direction sought with a large enough effect in the repeat runs; an effect the other way counts as inactive or inconclusive)
Method in brief: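 P450-Glo CYP2D6 system: proluciferin substrate converted by enzyme to luciferin, read by luminescence proportional to activity. Enzyme-substrate mix with compound 10 min at room temperature, then NADPH regeneration 1 h before detection reagent.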

Cytochrome P450 2C9 (Homo sapiens), sequence (P11712 whole entry, looked up): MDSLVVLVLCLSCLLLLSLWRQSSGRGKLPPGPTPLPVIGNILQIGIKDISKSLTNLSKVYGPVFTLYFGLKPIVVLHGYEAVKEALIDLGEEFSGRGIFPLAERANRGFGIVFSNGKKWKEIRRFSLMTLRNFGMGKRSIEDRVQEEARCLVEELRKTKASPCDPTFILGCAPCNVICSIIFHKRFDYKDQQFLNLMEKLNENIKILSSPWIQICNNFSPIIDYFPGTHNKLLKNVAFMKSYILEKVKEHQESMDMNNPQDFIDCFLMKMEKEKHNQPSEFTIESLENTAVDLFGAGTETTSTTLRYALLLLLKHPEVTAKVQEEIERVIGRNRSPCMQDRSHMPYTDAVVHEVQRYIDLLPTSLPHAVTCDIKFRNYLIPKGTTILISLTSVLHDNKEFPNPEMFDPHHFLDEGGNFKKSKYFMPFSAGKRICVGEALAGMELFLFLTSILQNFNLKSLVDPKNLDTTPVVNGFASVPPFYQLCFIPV
Phenylethanolamine N-methyltransferase (Homo sapiens), sequence (P11086 whole entry, looked up): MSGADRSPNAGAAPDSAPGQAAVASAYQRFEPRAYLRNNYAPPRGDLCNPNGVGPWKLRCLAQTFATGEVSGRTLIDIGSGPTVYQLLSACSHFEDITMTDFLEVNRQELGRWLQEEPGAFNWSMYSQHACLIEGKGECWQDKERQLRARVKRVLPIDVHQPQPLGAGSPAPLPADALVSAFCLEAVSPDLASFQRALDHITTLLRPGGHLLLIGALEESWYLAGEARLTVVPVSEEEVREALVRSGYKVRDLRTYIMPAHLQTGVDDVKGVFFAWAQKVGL
Cytochrome P450 2D6 (Homo sapiens), sequence (P10635 whole entry, looked up): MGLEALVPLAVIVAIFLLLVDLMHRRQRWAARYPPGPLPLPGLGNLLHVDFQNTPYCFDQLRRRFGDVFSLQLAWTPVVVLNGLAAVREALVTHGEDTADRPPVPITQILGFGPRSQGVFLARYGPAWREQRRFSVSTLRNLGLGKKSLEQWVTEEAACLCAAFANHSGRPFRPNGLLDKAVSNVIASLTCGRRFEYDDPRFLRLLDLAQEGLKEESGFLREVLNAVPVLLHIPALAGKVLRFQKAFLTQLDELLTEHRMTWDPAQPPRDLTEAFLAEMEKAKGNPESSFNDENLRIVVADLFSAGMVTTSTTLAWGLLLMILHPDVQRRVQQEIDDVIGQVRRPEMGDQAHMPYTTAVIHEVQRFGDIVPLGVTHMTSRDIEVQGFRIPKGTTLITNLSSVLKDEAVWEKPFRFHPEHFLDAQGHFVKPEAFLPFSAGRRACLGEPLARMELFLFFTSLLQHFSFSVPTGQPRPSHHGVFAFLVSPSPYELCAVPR
Catechol O-methyltransferase (Homo sapiens), sequence (P21964 whole entry, looked up): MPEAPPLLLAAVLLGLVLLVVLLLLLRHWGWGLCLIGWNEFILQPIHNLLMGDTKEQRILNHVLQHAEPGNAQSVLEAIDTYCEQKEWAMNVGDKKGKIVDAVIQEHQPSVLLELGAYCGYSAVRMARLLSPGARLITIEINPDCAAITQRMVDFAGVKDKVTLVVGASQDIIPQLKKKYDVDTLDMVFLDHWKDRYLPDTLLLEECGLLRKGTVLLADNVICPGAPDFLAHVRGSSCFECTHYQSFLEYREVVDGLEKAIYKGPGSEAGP
Nicotinamide N-methyltransferase (Homo sapiens), sequence (P40261 whole entry, looked up): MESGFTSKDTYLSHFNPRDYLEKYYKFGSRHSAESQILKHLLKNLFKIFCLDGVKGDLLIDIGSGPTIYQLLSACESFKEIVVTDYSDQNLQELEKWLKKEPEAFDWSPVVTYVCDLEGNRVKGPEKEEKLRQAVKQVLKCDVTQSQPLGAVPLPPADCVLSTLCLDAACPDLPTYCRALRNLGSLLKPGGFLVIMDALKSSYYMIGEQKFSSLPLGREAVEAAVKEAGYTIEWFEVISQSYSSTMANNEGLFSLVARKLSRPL

## C=C1C(=O)O[C@@H]2CC(C)=C([C@@H](C)CCCO)[C@@H](OC(=O)C(C)C)[C@H]12
[1]
  activity: -63.9%
[2]
  activity change, negative = inhibition: 0%
[3]
  activity: -0.804%
[4]
  activity: 1.36%
[5]
  max response: -12.2% (inactive)
[6]
  Potency: inactive

## COc1ccc(CNC(=O)Nc2ncc([N+](=O)[O-])s2)cc1
[7]
  Potency: 23.1 µM (active)
[8]
  Potency: 18.6 µM (active)
[9]
  Potency: 7.56 µM (active)
[10]
  Potency: inactive
[6]
  Potency: inactive
[11]
  Potency: inactive

## O=c1c(-n2ccnn2)c[nH]n1-c1cc(N2CCOCC2)ncn1
[12]; HiBiT
  activity change, negative = inhibition: -24.7% (inactive)
[12]; Viability
  activity change, negative = inhibition: -14.1% (inactive)

## N#C[C@@H]1C[C@@H]2C[C@@H]2N1C(=O)[C@@H](N)C12CC3CC(CC(O)(C3)C1)C2
[8]
  Potency: inactive
[10]
  Potency: inactive
[6]
  Potency: inactive
[13]
  Potency: inactive
[11]
  Potency: inactive

## COc1cc(N2CCOCC2)ccc1Nc1ncc(F)c(Nc2ccccc2NS(C)(=O)=O)n1
[9]
  Potency: 2.13 µM (active)
[1]
  activity: -0.204%
[2]
  activity change, negative = inhibition: 2.81%
[3]
  activity: 3.16%
[4]
  activity: -0.832%
[14]
  Potency: 2.38 µM (active)
[10]
  Potency: inactive

## CC1(CO)CCCC2(C)C1C(OC(=O)c1ccccc1)C=C1C(=O)OCC12O (centres undefined)
[10]
  Potency: inactive
[5]
  Potency: 12.8 µM (active)

## C=C(C)C(=O)O[C@H]1[C@H]2C(=C)C(=O)O[C@@H]2C[C@@H](C)/C=C\C(=O)[C@](C)(O)[C@@H]1OC(C)=O
[7]
  Potency: 2.82 µM (active)
[10]
  Potency: inactive
[5]
  Potency: 7.09 µM (active)
[6]
  Potency: 8.91 µM (active)
[13]
  Potency: 10 µM (active)
[11]
  Potency: 11.2 µM (active)

## C=CC(=O)N1CCN(C(=O)c2cc(-c3cc(Cl)ccc3Cl)c(Cl)cc2OC)CC1
[15]
  Potency: 19 µM (active)
[9]
  Potency: inactive
[1]
  activity: -10.7%
[2]
  activity change, negative = inhibition: -11.4%
[3]
  activity: -31.6%
[4]
  activity: -2.64%
[14]
  Potency: inactive
[10]
  Potency: inactive
[5]
  max response: -20.9% (inactive)
[13]
  Potency: inactive

## COc1c(N2CC3CCCNC3C2)c(F)cc2c(=O)c(C(=O)O)cn(C3CC3)c12 (centres undefined)
[14]
  Potency: inactive
[10]
  Potency: inactive
[6]
  Potency: inactive
[13]
  Potency: inactive
[11]
  Potency: inactive

## Nc1nc(NCC2CCC(CNS(=O)(=O)c3cccc4ccccc34)CC2)nc2ccccc12 (centres undefined)
[15]
  Potency: 3.38 µM (active)
[9]
  Potency: 4.77 µM (active)
[1]
  activity: -12.1%
[2]
  activity change, negative = inhibition: -4.41%
[3]
  activity: -26.1%
[4]
  activity: -28.4%
[14]
  Potency: inactive
[5]
  Potency: 20.6 µM (active)
[13]
  Potency: inactive

## COCCNCc1ccc(-c2cc3nccc(Oc4ccc(NC(=S)NC(=O)Cc5ccc(F)cc5)cc4F)c3s2)nc1
[7]
  Potency: 16.4 µM (active)
[8]
  Potency: 8.29 µM (active)
[14]
  Potency: inactive
[5]
  Potency: 6.51 µM (active)
[13]
  Potency: 31.6 µM (active)
[12]; HiBiT
  Potency: 12.5 µM (active)
[12]; Viability
  Potency: 11.1 µM (active)

## Cc1nnsc1C(=O)Nc1ccc(-n2nc(C(F)(F)F)cc2C(F)(F)F)cc1
[15]
  Potency: 10.7 µM (active)
[9]
  Potency: 15.1 µM (active)
[14]
  Potency: inactive
[10]
  Potency: inactive
[13]
  Potency: inactive
[11]
  Potency: inactive

## COc1cc2nc(-c3cc(F)ccc3O)nc(N[C@@H]3CNC[C@H]3C(C)(C)O)c2cc1OC
[8]
  Potency: 3.7 µM (active)
[15]
  Potency: 19 µM (active)
[9]
  Potency: inactive
[14]
  Potency: inactive
[13]
  Potency: inactive
[11]
  Potency: inactive
[12]; HiBiT
  Potency: 8.83 µM (active)
[12]; Viability
  Potency: 31.3 µM (active)

From PubChem BioAssay (NCATS)
